The source of these data is article PMC5700166.

Common to all, as to test: protein-binding microarray (PBM); PBM: ~300 nM protein, 6 mM HEPES pH 7.8, 80 mM KCl, 0.5 mM EDTA, 0.5 mM EGTA, 6% glycerol, 35 ng/ul poly-dIdC, 1% milk, 1 h, room temperature; Ap Aiptasia and Nv Nematostella (sea anemones) / Co Capsaspora / Aq Amphimedon (sponge) / Dm Drosophila / Hu human; RHD is the Rel homology domain; high values mean tight binding
Conditions in all cases: dsDNA, one strand shown

One assay has as its target T1, GST-Ap-NF-kB RHD (Exaiptasia pallida (Aiptasia), UniProt A0A913YAJ5 2-422).
T1 sequence: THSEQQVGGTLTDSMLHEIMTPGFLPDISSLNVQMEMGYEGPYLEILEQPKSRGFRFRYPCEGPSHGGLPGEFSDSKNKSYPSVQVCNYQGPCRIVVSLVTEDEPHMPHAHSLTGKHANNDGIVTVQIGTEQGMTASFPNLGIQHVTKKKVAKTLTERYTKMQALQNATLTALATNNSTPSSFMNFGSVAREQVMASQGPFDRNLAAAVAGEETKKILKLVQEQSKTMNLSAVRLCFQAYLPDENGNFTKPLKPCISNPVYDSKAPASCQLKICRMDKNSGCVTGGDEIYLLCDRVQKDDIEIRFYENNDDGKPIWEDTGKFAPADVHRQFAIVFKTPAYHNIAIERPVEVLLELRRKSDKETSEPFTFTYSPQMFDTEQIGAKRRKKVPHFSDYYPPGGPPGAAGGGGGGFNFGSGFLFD

In assay [1] the target is T2, GST-Nv-NF-kB (Cys allele) (Nematostella vectensis, UniProt E5G601 2-411).
T2 sequence: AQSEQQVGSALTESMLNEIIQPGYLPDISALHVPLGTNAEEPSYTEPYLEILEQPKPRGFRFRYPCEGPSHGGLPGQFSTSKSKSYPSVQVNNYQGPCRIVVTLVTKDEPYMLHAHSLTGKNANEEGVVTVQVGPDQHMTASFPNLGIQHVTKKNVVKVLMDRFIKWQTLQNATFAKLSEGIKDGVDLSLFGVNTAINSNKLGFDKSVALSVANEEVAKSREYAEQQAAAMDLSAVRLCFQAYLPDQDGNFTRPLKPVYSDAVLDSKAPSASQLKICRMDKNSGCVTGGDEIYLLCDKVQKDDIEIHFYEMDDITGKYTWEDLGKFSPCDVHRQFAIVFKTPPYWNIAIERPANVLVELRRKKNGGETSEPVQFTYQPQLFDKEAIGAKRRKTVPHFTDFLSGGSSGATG

For the next assay, the target named is T3, GST-Co-NF-kB (Capsaspora owczarzaki, UniProt F1ARL5 200-546).
T3 sequence: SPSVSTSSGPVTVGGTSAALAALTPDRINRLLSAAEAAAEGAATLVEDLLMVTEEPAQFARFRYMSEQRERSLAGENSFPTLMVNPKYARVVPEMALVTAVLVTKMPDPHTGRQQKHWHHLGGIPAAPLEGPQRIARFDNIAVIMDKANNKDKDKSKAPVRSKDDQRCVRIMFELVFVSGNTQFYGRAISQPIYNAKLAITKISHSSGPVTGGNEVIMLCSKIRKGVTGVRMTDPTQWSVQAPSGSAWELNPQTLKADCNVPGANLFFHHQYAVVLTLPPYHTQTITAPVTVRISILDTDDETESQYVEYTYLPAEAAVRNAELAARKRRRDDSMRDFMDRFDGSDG

A further assay addresses T4, GST-Dm-Relish (Drosophila melanogaster, UniProt Q94527 99-473).
T4 sequence: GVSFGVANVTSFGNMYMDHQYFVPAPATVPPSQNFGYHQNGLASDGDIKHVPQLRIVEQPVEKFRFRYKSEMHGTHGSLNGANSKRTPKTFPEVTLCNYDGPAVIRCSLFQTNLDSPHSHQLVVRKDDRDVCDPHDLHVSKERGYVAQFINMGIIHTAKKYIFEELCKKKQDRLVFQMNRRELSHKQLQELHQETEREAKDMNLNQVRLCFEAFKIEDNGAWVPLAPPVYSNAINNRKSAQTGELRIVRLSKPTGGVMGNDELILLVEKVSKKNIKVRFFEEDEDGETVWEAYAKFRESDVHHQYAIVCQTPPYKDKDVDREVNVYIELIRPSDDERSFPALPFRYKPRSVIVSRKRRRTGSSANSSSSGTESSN

The next assay deals with T5, GST-Aq-NF-kB (Amphimedon queenslandica, UniProt A9Y5G7 2-389).
T5 sequence: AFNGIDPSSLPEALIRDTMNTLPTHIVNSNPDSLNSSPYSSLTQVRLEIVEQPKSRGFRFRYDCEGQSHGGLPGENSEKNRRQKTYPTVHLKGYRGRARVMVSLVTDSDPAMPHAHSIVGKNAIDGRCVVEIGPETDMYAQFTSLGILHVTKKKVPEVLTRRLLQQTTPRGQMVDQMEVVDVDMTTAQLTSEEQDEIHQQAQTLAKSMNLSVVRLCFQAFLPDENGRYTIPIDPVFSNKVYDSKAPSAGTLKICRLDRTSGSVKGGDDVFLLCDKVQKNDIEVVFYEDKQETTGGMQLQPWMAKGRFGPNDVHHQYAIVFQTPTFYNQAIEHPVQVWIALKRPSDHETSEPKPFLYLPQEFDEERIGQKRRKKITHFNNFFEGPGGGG

Regarding “CCGATTAACATCAGATGTCCCCCTGATGTTAATCGGGTCTTGATTCGCTTGACGCTGCTG”, the binding signal with GST-Ap-NF-kB RHD was 6.05 z-score; in assay [1], 5.16 z-score; with GST-Co-NF-kB it was 5.82 z-score; with GST-Dm-Relish it was 2.8 z-score; in the assay with GST-Aq-NF-kB it was 4.73 z-score.

As for “CCGATTAACATCACCCCTCCCCATGATGTTAATCGGGTCTTGATTCGCTTGACGCTGCTG”, the binding signal in the assay with GST-Ap-NF-kB RHD was 3.7 z-score; in assay [1], 2.55 z-score; in the assay with GST-Co-NF-kB, 3.58 z-score; with GST-Dm-Relish, 3.67 z-score; with GST-Aq-NF-kB, 2.92 z-score.

Consider “CCGATTAACATCATGGGAAAAAATGATGTTAATCGGGTCTTGATTCGCTTGACGCTGCTG”, for which the binding signal stood at 1.94 z-score in the assay with GST-Ap-NF-kB RHD; 3.64 z-score in assay [1]; 4.93 z-score with GST-Co-NF-kB; 1.7 z-score with GST-Dm-Relish; 2.57 z-score in the assay with GST-Aq-NF-kB.

For “CCGATTAACATCACATATACCCCTGATGTTAATCGGGTCTTGATTCGCTTGACGCTGCTG”, the binding signal in the assay with GST-Ap-NF-kB RHD came out at 3.26 z-score; in assay [1], 1.78 z-score; in the assay with GST-Co-NF-kB, 4.3 z-score; with GST-Dm-Relish, 1.34 z-score; in the assay with GST-Aq-NF-kB it was 2.28 z-score.

Regarding “CCGATTAACATCAGGGGAGTAAATGATGTTAATCGGGTCTTGATTCGCTTGACGCTGCTG”, the binding signal in the assay with GST-Ap-NF-kB RHD amounted to 3.1 z-score; in assay [1], 3 z-score; with GST-Co-NF-kB it was 4.51 z-score; with GST-Dm-Relish, 1.91 z-score; with GST-Aq-NF-kB, 3 z-score.

“CCGATTAACATCACATTTTCCCATGATGTTAATCGGGTCTTGATTCGCTTGACGCTGCTG”: the binding signal was found to be 2.42 z-score with GST-Ap-NF-kB RHD; 3.68 z-score in assay [1]; 3.98 z-score with GST-Co-NF-kB; 1.33 z-score with GST-Dm-Relish; 2.13 z-score in the assay with GST-Aq-NF-kB.

In the case of “CCGATTAACATCACAGGGAAAAATGATGTTAATCGGGTCTTGATTCGCTTGACGCTGCTG”, the binding signal with GST-Ap-NF-kB RHD is 2.81 z-score; in assay [1], 4.49 z-score; in the assay with GST-Co-NF-kB it was 5.03 z-score; in the assay with GST-Dm-Relish, 1.6 z-score; with GST-Aq-NF-kB, 3.9 z-score.

As for “CCGATTAACATCAGGGAGTTACCTGATGTTAATCGGGTCTTGATTCGCTTGACGCTGCTG”, the binding signal turned out to be 4.03 z-score with GST-Ap-NF-kB RHD; 5.22 z-score in assay [1]; 2.38 z-score with GST-Co-NF-kB; 7.17 z-score with GST-Dm-Relish; 7.22 z-score with GST-Aq-NF-kB.

In the case of “CCGATTAACATCAGGGAGATTTGTGATGTTAATCGGGTCTTGATTCGCTTGACGCTGCTG”, the binding signal is 3.21 z-score with GST-Ap-NF-kB RHD; 4.56 z-score in assay [1]; 2.54 z-score with GST-Co-NF-kB; 1.8 z-score with GST-Dm-Relish; 4.63 z-score with GST-Aq-NF-kB.

In the case of “CCGATTAACATCAGGATGTTCCCTGATGTTAATCGGGTCTTGATTCGCTTGACGCTGCTG”, the binding signal with GST-Ap-NF-kB RHD was determined as 2.3 z-score; in assay [1], 1.77 z-score; with GST-Co-NF-kB it was 1.42 z-score; with GST-Dm-Relish, 1.99 z-score; with GST-Aq-NF-kB, 4.33 z-score.
